The results in this text go back to paper PMC10156912.

One assay concerns the target PHD finger protein 12 (UniProt Q96QT6). The experiment in a line: other; cross-linking mass spectrometry; other.
The next assay concerns the target Histone deacetylase 2 (UniProt Q92769). Kind of assay: cross-link between two proteins; cross-linking mass spectrometry.

Chain of Histone deacetylase 2 (Q92769 whole entry): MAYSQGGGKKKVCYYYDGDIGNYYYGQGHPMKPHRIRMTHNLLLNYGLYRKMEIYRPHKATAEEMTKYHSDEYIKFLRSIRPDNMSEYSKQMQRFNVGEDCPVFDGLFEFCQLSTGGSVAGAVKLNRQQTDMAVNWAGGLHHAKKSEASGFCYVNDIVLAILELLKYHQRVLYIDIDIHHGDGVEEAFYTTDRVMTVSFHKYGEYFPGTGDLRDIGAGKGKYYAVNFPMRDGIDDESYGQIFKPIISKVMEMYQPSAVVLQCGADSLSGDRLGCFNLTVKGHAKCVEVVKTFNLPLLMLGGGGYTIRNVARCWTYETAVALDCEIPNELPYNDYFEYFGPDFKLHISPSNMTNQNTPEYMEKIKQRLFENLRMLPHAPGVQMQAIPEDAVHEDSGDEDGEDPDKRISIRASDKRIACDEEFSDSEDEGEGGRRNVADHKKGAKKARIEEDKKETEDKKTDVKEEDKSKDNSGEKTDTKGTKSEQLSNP
Chain of PHD finger protein 12 (Q96QT6 whole entry): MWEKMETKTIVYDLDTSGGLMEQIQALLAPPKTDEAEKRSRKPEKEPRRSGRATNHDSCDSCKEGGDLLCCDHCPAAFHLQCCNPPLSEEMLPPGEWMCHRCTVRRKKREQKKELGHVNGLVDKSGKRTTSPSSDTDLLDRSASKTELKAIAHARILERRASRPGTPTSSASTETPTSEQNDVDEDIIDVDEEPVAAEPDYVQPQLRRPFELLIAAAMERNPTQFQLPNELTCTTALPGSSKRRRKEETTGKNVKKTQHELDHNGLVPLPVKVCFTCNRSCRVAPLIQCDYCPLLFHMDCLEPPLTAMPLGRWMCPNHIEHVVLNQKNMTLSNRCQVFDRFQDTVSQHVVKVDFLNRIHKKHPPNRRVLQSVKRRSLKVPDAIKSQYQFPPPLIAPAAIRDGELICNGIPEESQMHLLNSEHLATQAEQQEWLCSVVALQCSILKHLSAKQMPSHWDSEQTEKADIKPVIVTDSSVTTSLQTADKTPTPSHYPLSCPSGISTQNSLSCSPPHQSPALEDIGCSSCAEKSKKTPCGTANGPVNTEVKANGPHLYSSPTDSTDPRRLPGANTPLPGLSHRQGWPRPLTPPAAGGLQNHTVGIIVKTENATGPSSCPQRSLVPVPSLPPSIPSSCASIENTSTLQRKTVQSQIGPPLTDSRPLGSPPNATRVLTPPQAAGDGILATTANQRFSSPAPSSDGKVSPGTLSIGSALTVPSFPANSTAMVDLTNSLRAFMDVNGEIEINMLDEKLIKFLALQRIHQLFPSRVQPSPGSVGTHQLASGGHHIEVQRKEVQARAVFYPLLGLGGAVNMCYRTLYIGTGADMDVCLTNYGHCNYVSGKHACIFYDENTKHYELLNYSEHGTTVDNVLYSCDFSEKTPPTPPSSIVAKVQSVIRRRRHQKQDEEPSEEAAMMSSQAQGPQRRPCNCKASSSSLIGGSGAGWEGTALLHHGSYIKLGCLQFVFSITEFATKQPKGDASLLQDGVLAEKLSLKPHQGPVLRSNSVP

Take “Paired amphipathic helix protein Sin3b, O75182”: the “listed as a hit” value with PHD finger protein 12 and with Histone deacetylase 2 was “yes” in each case.
